# From PubChem BioAssay (NCATS)
# Results filed as inconclusive are left out. The source made the active and inactive calls. Unless noted, the call rests on the fitted dose curve; in most records, active means well fitted curve in the direction sought with a large enough effect; inconclusive means small, poorly fitted or top-dose-only effect, or another doubt; inactive means no such curve, though single readings can be large; an effect the other way counts as inactive or inconclusive.
# Experiments:
# [1] = Quantitative High-Throughput drug screen in 47 multiple myeloma cell lines against the NCATS MIPE library collection: PE2_PLB cell viability assay (AID 1919869); further: nearly all actives have a fitted effect of over 35% in size; further: potency means the concentration at half of the fitted maximal effect
# Summary of the method: (§1)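 Plated at 500 cells per well, myeloma lines received MIPE 4.0 compounds by pin tool. Following 48 h culture at 37 °C, CellTiter-Glo luminescence gave viability relative to DMSO and media-only controls.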
# [2] = Quantitative High-Throughput drug screen in 47 multiple myeloma cell lines against the NCATS MIPE library collection: OPM2_DSMZ cell viability assay (AID 1919872); further: nearly all actives have a fitted effect of over 30% in size
# Summary of the method: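 Luminescent ATP measurement with CellTiter-Glo gives viability, scaled between DMSO-only wells (100%) and media-only wells (0%). Cells, 500 per well, faced library compounds for 48 hours at 37C.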
# [3] = Quantitative High-Throughput drug screen in 47 multiple myeloma cell lines against the NCATS MIPE library collection: KMS11_JCRBsus cell viability assay (AID 1919873); further: nearly all actives have a fitted effect of over 50% in size; further: potency means the concentration at half of the fitted maximal effect
# Summary of the method: as §1
# [4] = Quantitative High-Throughput drug screen in 47 multiple myeloma cell lines against the NCATS MIPE library collection: KMS28BM_JCRB cell viability assay (AID 1919874); further: nearly all actives have a fitted effect of over 35% in size; further: potency means the concentration at half of the fitted maximal effect
# Summary of the method: as §1
# [5] = qHTS for identification of novel therapeutic agents for treatment of microphthalmiaassociated transcription factor (MiT) renal cell carcinoma (RCC) (AID 1963991); conditions: CellTiter-Glo, 48 h, stronger effect = lower value
# Summary of the method: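 Curves over 11 concentrations were fitted to CellTiter-Glo luminescence, scaled between empty wells (0%) and DMSO (100%) viability. Cells were UOK109, UOK124 and UOK145 TFE3-fusion RCC lines at 500/well, exposed 48 hours at 37 C.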
# [6] = qHTS profiling for inhibitors of Plasmodium falciparum proliferation (AID 504749); further: nearly all actives have a fitted effect of over 60% in size; further: potency means the concentration at half of the fitted maximal effect;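 on activity, negative = inhibition: 0% = DMSO vehicle and full inhibition = artemisinin control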; conditions: P. falciparum in erythrocytes, SYBR Green DNA, 72 h
# Summary of the method: (§2)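 Three-day growth assay of blood-stage parasites in erythrocytes (0.3% parasitemia, 2.5% hematocrit) at 37 C, 5% CO2, quantified by SYBR Green DNA staining after overnight detergent lysis.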
# 3D7 = assay: as above; conditions: P. falciparum in erythrocytes, SYBR Green DNA, 72 h; series mostly up to 28.7 µM
# Summary of the method: as §2
# 7G8 = assay: as above; conditions: P. falciparum in erythrocytes, SYBR Green DNA, 72 h; series mostly up to 28.7 µM
# Summary of the method: as §2
# AA1029 = assay: as above; conditions: P. falciparum in erythrocytes, SYBR Green DNA, 72 h; series mostly up to 28.7 µM
# Summary of the method: as §2
# AS120 = assay: as above; conditions: P. falciparum in erythrocytes, SYBR Green DNA, 72 h; series mostly up to 28.7 µM
# Summary of the method: as §2
# ATS189 = assay: as above; conditions: P. falciparum in erythrocytes, SYBR Green DNA, 72 h; series mostly up to 28.7 µM
# Summary of the method: as §2
# ATS95 = assay: as above; conditions: P. falciparum in erythrocytes, SYBR Green DNA, 72 h; series mostly up to 28.7 µM
# Summary of the method: as §2
# C2A = assay: as above; conditions: P. falciparum in erythrocytes, SYBR Green DNA, 72 h; series mostly up to 28.7 µM
# Summary of the method: as §2
# CP185 = assay: as above; conditions: P. falciparum in erythrocytes, SYBR Green DNA, 72 h; series mostly up to 28.7 µM
# Summary of the method: as §2
# CP191 = assay: as above; conditions: P. falciparum in erythrocytes, SYBR Green DNA, 72 h; series mostly up to 28.7 µM
# Summary of the method: as §2
# CP192 = assay: as above; conditions: P. falciparum in erythrocytes, SYBR Green DNA, 72 h; series mostly up to 28.7 µM
# Summary of the method: as §2
# [7] = Quantitative High-Throughput drug screen in 47 multiple myeloma cell lines against the NCATS MIPE library collection: RPMI8226_ATCC cell viability assay (AID 1919871); further: potency means the concentration at half of the fitted maximal effect; nearly all actives have a fitted effect of over 30% in size
# Summary of the method: as §1
# [8] = qHTS drug screen for cell cycle checkpoint inhibitors in PARPi-resistant BRCA-mutant ovarian cancer cell lines. (AID 1963452; calls by dose curve; further: potency means the concentration at half of the fitted maximal effect); conditions: PEO1/OlaR viability, CellTiter-Glo luminescence, 96 h; for Z-AUC: stronger effect = lower value
# Summary of the method: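 PEO1, PEO4 and PEO1/OlaR ovarian cancer cells, 600 per well, exposed 96 h at 37C to a dilution series. Viability read by CellTiter-Glo luminescence, normalized to DMSO and empty wells; activity summarized as Z-AUC.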
# [9] = Quantitative High-Throughput drug screen in 47 multiple myeloma cell lines against the NCATS MIPE library collection: PCM6_Riken cell viability assay (AID 1919870); further: nearly all actives have a fitted effect of over 30% in size
# Summary of the method: as §1
# [10] = TFE3-RCC UOK109 viability, measured here: UOK109 Z-AUC
# [11] = TFE3-RCC viability, measured here: UOK124 Z-AUC
# [12] = TFE3-RCC viability, measured here: UOK145 Z-AUC
# [13] = measured here: PEO1 parental Z-AUC
structure (smiles),measurement,setting,value
C[C@H]1C[C@@H]2[C@@H]([C@@H](O)C[C@@]3(C)[C@H]2CC[C@]3(O)C(=O)CO)[C@@]2(C)C=CC(=O)C=C12,Potency,[1],inactive
same,Potency,[2],inactive
same,Potency,[3],0.105 µM (active)
same,Potency,[4],inactive
same,z-score,[5]; [10],0.15
same,z-score,[5]; [11],0.208
same,z-score,[5]; [12],0.428
same,"activity, negative = inhibition","[6]; at 12.8 µM (top of the series), parasite line A",-0.344% (inactive)
same,"activity, negative = inhibition","[6]; at 12.8 µM (top of the series), parasite line B",-25.6% (inactive)
same,Potency,3D7,inactive
same,Potency,7G8,inactive
same,Potency,AA1029,inactive
same,Potency,AS120,inactive
same,Potency,ATS189,inactive
same,Potency,ATS95,inactive
same,Potency,C2A,inactive
same,Potency,CP185,inactive
same,Potency,CP191,inactive
same,Potency,CP192,inactive
COc1cc(-c2nn(C3CCC(N4CCN(C(C)=O)CC4)CC3)c3ncnc(N)c23)ccc1NC(=O)c1cc2ccccc2n1C (stereo unspecified),Potency,[1],2.96 µM (active)
same,Potency,[7],18.7 µM (active)
same,Potency,[3],4.18 µM (active)
same,Potency,[4],3.32 µM (active)
same,Z-AUC,[8],-1.39 (inactive)
same,Z-AUC,[8]; [13],0.075
same,Z-AUC,[8]; measured here: PEO4 Z-AUC,-0.0545
C[C@]12CC[C@H](O)CC1=CCC1C2CC[C@]2(C)C(n3cnc4ccccc43)=CCC12 (stereo partly specified),Potency,[1],inactive
same,Potency,[9],inactive
same,Potency,[3],inactive
same,Potency,[4],inactive
same,Z-AUC,[8],0.586 (inactive)
same,Z-AUC,[8]; [13],1.13
same,Z-AUC,[8]; measured here: PEO4 Z-AUC,0.642
same,z-score,[5]; [10],0.298
same,z-score,[5]; [11],0.603
same,z-score,[5]; [12],-0.0216
CC1(C)O[C@@H]2C[C@@H]3[C@H]4C[C@@H](F)C5=CC(=O)C=C[C@]5(C)[C@@]4(F)[C@@H](O)C[C@]3(C)[C@]2(C(=O)CO)O1,Potency,[1],1.18 µM (active)
same,Potency,[7],0.0083 µM (active)
same,Potency,[2],inactive
same,"activity, negative = inhibition","[6]; at 28.7 µM (top of the series), parasite line A",4.83% (inactive)
same,"activity, negative = inhibition","[6]; at 28.7 µM (top of the series), parasite line B",2.94% (inactive)
same,Potency,3D7,inactive
same,Potency,AA1029,inactive
same,Potency,AS120,inactive
same,Potency,ATS189,inactive
same,Potency,ATS95,inactive
same,Potency,C2A,inactive
same,Potency,CP185,inactive
same,Potency,CP191,inactive
COC(=O)C[C@](O)(CCCC(C)(C)O)C(=O)O[C@@H]1C(OC)=C[C@]23CCCN2CCc2cc4c(cc2[C@H]13)OCO4,Potency,[1],20.9 µM (active)
same,Potency,[2],inactive
same,Potency,[3],29.6 µM (active)
same,Potency,[4],10.5 µM (active)
same,Potency,[8],436 nM (active)
same,Z-AUC,[8]; [13],-2.08
same,Z-AUC,[8]; measured here: PEO4 Z-AUC,-2.6
same,z-score,[5]; [10],0.959
same,z-score,[5]; [11],0.544
same,z-score,[5]; [12],0.67
same,Potency,[6]; parasite line A,25.1 nM (active)
same,Potency,[6]; parasite line B,25.1 nM (active)
same,Potency,3D7,25.1 nM (active)
same,Potency,7G8,11.2 nM (active)
same,Potency,AA1029,25.1 nM (active)
same,Potency,AS120,15.8 nM (active)
same,Potency,ATS189,31.6 nM (active)
same,Potency,ATS95,28.2 nM (active)
same,Potency,C2A,22.4 nM (active)
same,Potency,CP185,35.5 nM (active)
same,Potency,CP191,28.2 nM (active)
same,Potency,CP192,26.9 nM (active)
